For five molecules, composite z-score and z-score results are on record in PubChem BioAssay.

Activity calls are given as the source filed them. Unless noted, how the calls were made is not given here.

Assay [1] is described as follows: anti-His antibody binders, primary screen, artefact control for SMM control protein annotation, biochemical, small-molecule microarray, 635 nm fluorescence (AID 1128).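 Further: score merges feature fluorescence with signal-to-noise for each printed compound spot.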 The following applies: anti-His Alexa647 antibody binding, higher = more signal.
Assay [2] concerns Human papillomavirus type 1a E7 protein (residues 1-88). Nature of the assay: HPV1a E7 small-molecule binders, primary screen, biochemical, small-molecule microarray, residues 1-88, 635 nm (AID 1129). The settings on record: small-molecule microarray binding, fluorescence 635 nm; higher = more signal.
For assay [3], the target named is Focal adhesion kinase 1 (Homo sapiens) (UniProt Q05397). Nature of the assay: small-molecule microarray binders of FAK, primary screen, biochemical, 635/667 nm fluorescence, BSA, DTT (AID 1130).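 Further: composite of spot emission at 667 nm and signal to noise over triplicate slides.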 The following applies: PTK2 binding, 635 nm fluorescence, higher = more signal.
Chain of Focal adhesion kinase 1 (Homo sapiens) (Q05397 whole entry, looked up): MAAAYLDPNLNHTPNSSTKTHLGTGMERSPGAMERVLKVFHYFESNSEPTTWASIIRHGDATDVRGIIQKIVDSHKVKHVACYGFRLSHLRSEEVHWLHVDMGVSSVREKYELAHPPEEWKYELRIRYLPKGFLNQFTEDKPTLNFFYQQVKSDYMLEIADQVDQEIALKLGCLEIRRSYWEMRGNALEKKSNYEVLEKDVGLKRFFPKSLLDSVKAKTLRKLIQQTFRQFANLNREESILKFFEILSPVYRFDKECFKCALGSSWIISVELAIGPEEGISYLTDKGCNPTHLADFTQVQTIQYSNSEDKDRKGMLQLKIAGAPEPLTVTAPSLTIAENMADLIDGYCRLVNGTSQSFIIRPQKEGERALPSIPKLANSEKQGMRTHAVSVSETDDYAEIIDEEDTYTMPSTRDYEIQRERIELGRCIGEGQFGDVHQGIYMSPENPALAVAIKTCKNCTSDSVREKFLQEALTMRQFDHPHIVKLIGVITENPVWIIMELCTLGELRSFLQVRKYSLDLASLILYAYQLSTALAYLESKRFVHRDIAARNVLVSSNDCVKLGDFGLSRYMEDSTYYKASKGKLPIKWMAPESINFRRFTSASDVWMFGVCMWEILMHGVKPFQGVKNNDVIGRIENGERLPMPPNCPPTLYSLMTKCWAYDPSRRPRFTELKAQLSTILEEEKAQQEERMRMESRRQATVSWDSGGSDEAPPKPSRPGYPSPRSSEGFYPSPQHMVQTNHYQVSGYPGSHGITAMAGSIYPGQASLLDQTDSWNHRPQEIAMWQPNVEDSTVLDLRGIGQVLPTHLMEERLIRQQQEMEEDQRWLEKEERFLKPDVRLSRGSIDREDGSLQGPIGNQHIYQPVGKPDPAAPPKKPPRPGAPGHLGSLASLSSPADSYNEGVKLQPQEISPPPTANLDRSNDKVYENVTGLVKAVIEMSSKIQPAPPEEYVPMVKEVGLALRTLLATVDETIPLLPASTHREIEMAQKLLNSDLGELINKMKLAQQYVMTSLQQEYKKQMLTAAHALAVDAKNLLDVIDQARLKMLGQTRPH
The test system of assay [4] is Fibrinogen (Alexa647-labelled). Nature of the assay: fibrinogen binders on compound microarrays, profiling panel, artefact control for SMM control-protein annotation, biochemical, small-molecule microarray, 635/667 nm fluorescence (AID 1131).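 Further: z-score merges 667 nm fluorescence with per-spot signal-to-noise over triplicate slides.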 The settings on record: fibrinogen-A647 binding fluorescence, higher = more signal.
Assay [5] deals with Follistatin (Homo sapiens) (UniProt P19883). Kind of assay: follistatin binders on small-molecule microarrays, primary screen, biochemical, small-molecule microarray, 635/667 nm fluorescence (AID 1132). The settings on record: FST binding, 635 nm fluorescence, higher = more signal.
Chain of Follistatin (Homo sapiens) (P19883 whole entry, looked up): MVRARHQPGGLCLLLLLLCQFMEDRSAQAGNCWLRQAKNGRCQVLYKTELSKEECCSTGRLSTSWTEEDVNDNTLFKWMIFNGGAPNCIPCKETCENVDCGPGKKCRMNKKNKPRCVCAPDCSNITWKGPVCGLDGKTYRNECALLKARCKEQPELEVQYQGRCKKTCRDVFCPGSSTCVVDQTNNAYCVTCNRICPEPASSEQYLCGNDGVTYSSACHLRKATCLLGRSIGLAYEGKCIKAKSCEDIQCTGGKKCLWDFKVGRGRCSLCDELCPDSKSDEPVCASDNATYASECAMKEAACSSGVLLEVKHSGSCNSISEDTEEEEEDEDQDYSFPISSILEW
Assay [6] deals with Fibroblast growth factor 2 (Homo sapiens) (UniProt P09038). Kind of assay: FGF2 binders on small-molecule microarrays, primary screen, biochemical, small-molecule microarray, 635/667 nm fluorescence (AID 1133). The settings on record: small-molecule microarray binding, FGF2, fluorescence 635/667; higher = more signal.
Chain of Fibroblast growth factor 2 (Homo sapiens) (P09038 whole entry, looked up): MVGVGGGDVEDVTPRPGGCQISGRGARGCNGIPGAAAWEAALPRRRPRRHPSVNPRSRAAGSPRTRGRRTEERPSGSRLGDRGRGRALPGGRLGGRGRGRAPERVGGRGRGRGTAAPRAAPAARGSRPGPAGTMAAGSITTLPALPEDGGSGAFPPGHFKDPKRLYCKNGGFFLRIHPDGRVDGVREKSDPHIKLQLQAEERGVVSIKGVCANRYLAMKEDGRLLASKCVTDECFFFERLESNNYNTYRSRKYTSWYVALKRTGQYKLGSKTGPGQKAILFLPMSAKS
Assay [7] in a line: mitochondrial membrane potential change in A549 cells, profiling panel, cell-based, JC-1 fluorescence, basal, 24 h, 100 nL (AID 1138).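 Further: A549 lung adenocarcinoma cells under basal conditions with no added stimulus; test concentration not given here.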 The following applies: higher = more signal.
In assay [8] the test system is Lefty1. Nature of the assay: Lefty1 binders on small-molecule microarrays, primary screen, biochemical, small-molecule microarray, 635/667 nm fluorescence (AID 1139). The settings on record: small-molecule microarray binding, fluorescence 635/667; higher = more signal.
Assay [9] deals with wheat germ agglutinin (Triticum aestivum), Alexa647-labelled. Nature of the assay: wheat germ agglutinin binders on compound microarrays, profiling panel, artefact control for SMM control-protein annotation, biochemical, small-molecule microarray, 635/667 nm fluorescence (AID 1140).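 Further: score merges 667 nm feature emission with signal to noise over triplicate slides.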 The following applies: WGA-A647 binding, 635 nm fluorescence, higher = more signal.
Assay [10] deals with Luciferin 4-monooxygenase (Photinus pyralis) (UniProt P08659). Nature of the assay: firefly luciferase enzyme inhibitors, primary screen, biochemical, luminescence, purified enzyme, 2006 set (AID 1141).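 Further: cell-free assay with purified firefly luciferase at 100 ng per well in PBS; test concentration not given here.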 The following applies: SteadyGlo luminescence, 30 min, higher = more signal, called active from +8 up or from −8 down.
Chain of Luciferin 4-monooxygenase (Photinus pyralis) (P08659 whole entry, looked up): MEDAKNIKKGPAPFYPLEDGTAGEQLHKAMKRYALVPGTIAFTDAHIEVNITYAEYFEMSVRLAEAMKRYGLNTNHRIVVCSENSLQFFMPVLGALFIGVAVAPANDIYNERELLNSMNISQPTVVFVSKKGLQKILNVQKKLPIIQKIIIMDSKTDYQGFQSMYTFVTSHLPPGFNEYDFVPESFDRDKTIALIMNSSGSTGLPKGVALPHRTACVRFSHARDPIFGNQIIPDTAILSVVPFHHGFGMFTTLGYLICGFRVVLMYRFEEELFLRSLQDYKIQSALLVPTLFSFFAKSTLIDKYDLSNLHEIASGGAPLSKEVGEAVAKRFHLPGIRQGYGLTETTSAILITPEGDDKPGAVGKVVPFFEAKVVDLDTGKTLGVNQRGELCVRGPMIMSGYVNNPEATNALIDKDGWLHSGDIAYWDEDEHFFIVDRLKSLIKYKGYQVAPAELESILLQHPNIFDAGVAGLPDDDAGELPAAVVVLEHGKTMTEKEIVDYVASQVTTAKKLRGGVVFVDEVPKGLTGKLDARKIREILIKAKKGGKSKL
Assay [11] concerns Wnt5a (protein binding on small-molecule microarray). Nature of the assay: Wnt5a binders on small-molecule microarray, primary screen, biophysical, 635/667 nm fluorescence (AID 1142).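 Further: fluorescence read at 667 nm with signal to noise per printed feature.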 The settings on record: 635 nm fluorescence, higher = more signal.
Assay [12] in a line: cell viability in Huh7 cells, primary screen, cytotoxicity control for HCV replication inhibitor project, CellTiter-Glo luminescence, basal, 48 h (AID 1143).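 Further: Huh7 hepatoma cells carrying a hepatitis C replication reporter with no stimulus; test concentration not given here.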 The settings on record: Huh7 HCV replicon, higher = more signal, called active from +8 up or from −8 down. (In general: ATP-based viability assays read luminescence as a measure of living cells.)
A short description of assay [13]: P. aeruginosa biofilm formation inhibitors, primary screen, PAO1 strain, BacTiter-Glo luminescence, LB-PBS (AID 1144). The following applies: 12 h, higher = more signal.
Assay [14] is described as follows: CREB reporter modulators without forskolin, primary screen, cell-based, PC12, CRE-LacZ reporter, unstimulated (AID 1145). The settings on record: no forskolin, luminescence, 4.5 h, higher = more signal, called active from +8 up or from −8 down.
The nature of assay [15]: CREB reporter modulators under forskolin, primary screen, cell-based, PC12, CRE-LacZ reporter, forskolin-stimulated (AID 1146).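 Further: PC12 cells with 6xCRE LacZ reporter stimulated by forskolin 10 µM; beta-galactosidase reporter signal reflecting CREB driven transcription.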 The settings on record: luminescence, 4.5 h, higher = more signal, called active from +8 up or from −8 down.
Assay [16] deals with Streptavidin (Streptomyces avidinii) (UniProt P22629). Kind of assay: streptavidin binders on small-molecule microarray, primary screen, artefact control for SMM compound annotation, biophysical, 635/667 nm fluorescence (AID 1147).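 Further: signal reflects streptavidin binding to arrayed compounds as a control protein.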 The settings on record: streptavidin binding, higher = more signal.
Chain of Streptavidin (Streptomyces avidinii) (P22629 whole entry, looked up): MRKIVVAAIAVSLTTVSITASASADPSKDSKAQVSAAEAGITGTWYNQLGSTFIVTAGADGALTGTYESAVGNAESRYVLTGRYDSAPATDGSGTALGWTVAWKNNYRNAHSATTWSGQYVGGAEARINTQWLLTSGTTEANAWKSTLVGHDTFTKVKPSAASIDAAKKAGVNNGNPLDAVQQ
Assay [17] is described as follows: small-molecule binders of probe aInhba, primary screen, biochemical, small-molecule microarray, 635/667 nm fluorescence (AID 1148).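 Further: score merges 667nm spot fluorescence with signal-to-noise for antibody binding to printed compounds.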 The following applies: higher = more signal.
For assay [18], the target named is Torsin-1A (Homo sapiens) (UniProt O14656). Kind of assay: torsin A binders from cell lysate, primary screen, small-molecule microarray, wild-type, 635/667 nm (AID 1149). The settings on record: COS7 hTOR1A-WT lysate, 635 nm fluorescence, higher = more signal.
Chain of Torsin-1A (Homo sapiens) (O14656 whole entry, looked up): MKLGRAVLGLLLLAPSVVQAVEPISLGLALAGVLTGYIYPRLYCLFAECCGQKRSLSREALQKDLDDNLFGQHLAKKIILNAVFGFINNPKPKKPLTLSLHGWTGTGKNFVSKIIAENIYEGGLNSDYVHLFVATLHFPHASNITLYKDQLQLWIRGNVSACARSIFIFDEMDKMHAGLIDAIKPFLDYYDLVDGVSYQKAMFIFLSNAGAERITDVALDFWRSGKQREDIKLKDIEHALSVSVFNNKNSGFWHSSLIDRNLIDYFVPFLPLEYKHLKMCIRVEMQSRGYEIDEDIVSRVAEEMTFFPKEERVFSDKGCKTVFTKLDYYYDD
For assay [19] the target is unchanged. Kind of assay: small-molecule binders of mutant TOR1A in lysate, primary screen, cell lysate, small-molecule microarray, COS7 lysate, 635/667 nm fluorescence (AID 1150).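 Further: score pools 667 nm emission and signal to noise measuring lysate protein binding.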 The settings on record: COS7 hTOR1A mutant lysate, 635 nm fluorescence, higher = more signal.
In assay [20] the test system is Sonic hedgehog protein (Shh). Kind of assay: small-molecule binders of Shh protein, primary screen, biochemical, small-molecule microarray, 635/667 nm fluorescence (AID 1151).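 Further: Shh protein binding to compounds spotted on small-molecule microarray slides; score combines spot fluorescence intensity with signal-to-noise across triplicate slides.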 The following applies: small-molecule microarray binding, 635 nm fluorescence; higher = more signal.

Regarding `COC(=O)[C@@]1(Cc2ccc(F)cc2)[C@H]2c3cc(C(=O)N(C)C)n(CCCNc4ccc(C(F)(F)F)cc4Cl)c3C[C@H]2CN1C(=O)c1ccccc1`, the composite z-score was 2.17 in [1]; 1.24 in [2]; 0.903 in assay [3]; 1.01 in assay [4]; 0.543 in assay [5]; -0.123 in assay [6]. Further, the composite z-score in assay [8] was 0.0748; in [9], 1.3; in [11], 0.72; in assay [16] it was 1.8; in assay [17], 0.572; in assay [18], -0.335. The figures for the composite z-score in assay [19] and in assay [20] were 0.547 and -0.576, respectively. For the same molecule, the z-score is 0.284 in [7]; 0.579 (inactive) in assay [10]; -3.53 (inactive) in [12]; -0.119 (inactive) in [13]; -0.379 (inactive) in [14]; 0.607 (inactive) in assay [15].

Consider `CCOC(=O)C[C@H]1[C@H](OC(=O)c2ccccc2-c2ccccc2)[C@@H](NC(=O)c2ccc(-c3ccccc3)cc2)c2cc(OCCCO)ccc2N1C(=O)c1ccccc1`, for which the composite z-score in assay [1] worked out at 0.426; in assay [2], 0.78; in assay [3], 0.177; in assay [4], 0.58; in assay [5], 0.77; in assay [6] it was 0.466. For the same molecule, the composite z-score in [8] is 0.935; in [9] it was 0.17; in assay [11], 0.0187; in [16], 0.236; in assay [17] it was 0.0569; in assay [18], -0.29. Besides, the composite z-score in [19] was found to be 0.272; in assay [20] it was 0.684. The z-score was 1.39 in assay [7]; -0.0993 (inactive) in assay [10]; -0.134 (inactive) in assay [12]; 0.945 (inactive) in assay [13]; 3.85 (inactive) in [14]; -1.14 (inactive) in assay [15].

`COc1ccc(CCNC(=O)[C@@]2(C)c3ccccc3C(=O)N(Cc3ccccc3)[C@H]2c2ccc(CO)cc2)cc1`: the composite z-score turned out to be 1.01 in assay [1]; 1.29 in assay [2]; 0.652 in [3]; 1 in [4]; 1.45 in assay [5]; 1.42 in assay [6]. Besides, the composite z-score was 1.57 in [8]; 0.62 in assay [9]; 0.968 in assay [11]; 1.3 in [16]; 0.122 in assay [17]; 2.07 in assay [18]. For the same molecule, the composite z-score in assay [19] was determined as 1.67; in assay [20] it was 2.16. Also, the z-score was -1.72 in [7]; 1.11 (inactive) in assay [10]; -5.28 (inactive) in assay [12]; -2.01 (inactive) in assay [13]; 0.208 (inactive) in assay [14]; 0.303 (inactive) in assay [15].

Take `CC(C)(C)OC(=O)CC[C@@]1(C(=O)NCC(O)CO)N=C(c2ccc(OCCCO)cc2)O[C@@H]1c1ccccc1` (stereo not given in full): the composite z-score is 0.0885 in [1]; 0.913 in [2]; 0.415 in assay [3]; 0.681 in assay [4]; 0.392 in [5]; -0.691 in [6]. The composite z-score was -0.0491 in assay [8]; 0.467 in assay [9]; 0.0271 in assay [11]; -0.0256 in assay [16]; -0.0361 in assay [17]; 1.07 in [18]. Moreover, the composite z-score is 1.01 in assay [19] and -0.887 in assay [20]. Further, the z-score in assay [7] is 0.477; in assay [10], -0.962 (inactive); in assay [12], 0.496 (inactive); in assay [13] it was -1.15 (inactive); in assay [14] it was 2.06 (inactive); in [15], -0.904 (inactive).

For the molecule `NC(=O)NCC#Cc1ccc2c(c1)[C@]1(C(=O)N2)[C@H](c2ccccc2OCCO)N2[C@H](c3ccccc3)[C@H](c3ccccc3)OC(=O)[C@H]2[C@@H]1C(=O)N1CCCCCCC1`, the composite z-score was 0.443 in assay [1]; 1.25 in [2]; 2.2 in [3]; 0.505 in assay [4]; 1.37 in assay [5]; 0.927 in assay [6]. Further, the composite z-score in assay [8] was found to be 0.912; in assay [9], 1.46; in assay [11] it was 0.723; in assay [16], 2.48; in assay [17] it was 1.88; in assay [18], 2.04. The composite z-score in [19] was determined as 1.28; in assay [20], 1.05. For the same molecule, the z-score is -0.724 in assay [7]; -0.87 (inactive) in assay [10]; -1.57 (inactive) in assay [12]; 0.433 (inactive) in [13]; 0.802 (inactive) in [14]; 0.109 (inactive) in assay [15].
